Source: PubChem BioAssay (Tox21)
Values joined by “and” are separate entries in the source; they are usually repeats but may differ in a detail not shown here. Equal values may be shown once. Results filed as inconclusive are left out. A call without a number means that no potency is given here. Unmarked numbers belong to inactive results. Active and inactive are the calls of the source. The call rests on the fitted dose curve; in most records, active means well fitted cell-killing curve with a large enough effect in the repeat runs; inconclusive means weak or mixed curves, or effect the other way; inactive means no such curve, though single readings can be large or run the other way.

assay: qHTS assay to identify small molecule agonists of the RXR signaling pathway - cell viability counter screen (AID 1159529); details: RXR-alpha-bla HEK293T viability, CellTiter-Glo, 16 h; series mostly up to 76.8 µM; further: nearly all actives have a fitted effect of over 50% in size
Excerpt: National Center for Advancing Translational Sciences [NCATS]
NIH Chemical Genomics Center [NCGC]
U.S. Environmental Protection Agency [EPA]
National Institutes of Environmental Health Sciences [NIEHS]
National Toxicology Program [NTP]
U.S. Food and Drug Administration [FDA]
The Retinoid X receptor (RXR), a nuclear hormone receptor expressed in liver, spleen, placenta, epidermis, central nervous system. These receptors are able to form homo and heterodimers with other nuclear receptors and due to this heterodimerizing ability, RXR functions as master regulators producing diverse physiological effects. Three subtypes of RXR exist; alpha, beta and gamma. Retinoid X receptor alpha (RXR-alpha) has potential roles in metabolic signaling pathways, skin alopecia, dermal cysts, cardiac development, insulin sensitization etc. Therefore screening environmental chemicals on RXR-alpha signaling can be used for the studies focused on such therapeutic applications. For quantification of RXR-alpha ligands signaling, GeneBLAzer RXR alpha-UAS-bla HEK 293T (Life Technologies, Carlsbad, CA) cells containing a beta-lactamase reporter-gene under control of Retinoid X receptor-alpha response element were used to screen Tox21 10K library. The cytotoxicity of the Tox21 compound library against the RXR-alpha HEK 293T cell line was tested in parallel by measuring cell viability using CellTiter-Glo assay (Promega Corporation, Madison, WI) in the same wells.
Tox21 Assay Protocol Summary:
RXR-alpha HEK 293T cells were dispensed at 2,000 cells/6 uL of assay medium containing 2% charcoal-stripped FBS using a Multidrop Combi (ThermoFisher Scientific, Waltham, MA) dispenser. The assay was performed in black wall/clear-bottom 1536-well plates (Greiner Bio-One North America Inc. Monroe, NC). Tetraoctyl ammonium bromide was used as a positive control in the cytotoxicity screen. After the assay plates were incubated at 37 C and 5% CO2 for 5 hr, 23 nL of compounds dissolved in DMSO, positive control or DMSO only were transferred to the assay plate by a Pintool station (Kalypsys, San Diego, CA). The assay plates were incubated at 37 C and 5% CO2 for 16 hr. One uL of LiveBLAzer B/G FRET substrate (Life Technologies) was added using a Flying Reagent Dispenser (FRD) (Aurora Discovery, San Diego, CA) and the plates were incubated at room temperature for 2 hr. Fluorescence intensity (405 nm excitation, 460/530 nm emission) was measured using an Envision plate reader (PerkinElmer, Shelton, CT). For cytotoxicity, 4 uL/well of CellTiter-Glo reagent was added into the assay plates using an FRD. After 30 min incubation at room temperature, the luminescence intensity was measured using a ViewLux plate reader (PerkinElmer).
Potency means the concentration at half of the fitted maximal effect.

| Structure (SMILES) | Potency | activity change, negative = cytotoxicity |
| --- | --- | --- |
| O=C1OC(=O)c2ccc3c4c(ccc1c24)C(=O)OC3=O | inactive |  |
| CCN1CCN(c2cc(-c3ccc(F)cc3)c3c(n2)CCCCCC3)CC1 |  | -22.5% [at 15.8 µM] |
| c1ccc(Nc2cccc3ccccc23)cc1 | 24.9 µM (active) |  |
| C[Si](C)(C)Cl | inactive |  |
| CC(=O)O[C@@H]1C[C@@H]2CC[C@@]1(C)C2(C)C | inactive |  |
| O[C@@H](c1cc(C(F)(F)F)nc2c(C(F)(F)F)cccc12)[C@H]1CCCCN1 | 15.1 µM (active) |  |
| Cc1cc(C)c(C=O)c(C)c1 | inactive |  |
| Cc1cncc(C)c1 | inactive |  |
| CCCCCCCCCCCC(=O)N(CC)CC | inactive |  |
| CCN(CC)CCNc1ccc(CO)c2sc3ccccc3c(=O)c12 | 6.01 µM (active) |  |
| CCCC(=O)OCC(COC(=O)CCC)OC(=O)CCC | inactive |  |
| CCOC(=O)[C@@](C)(N)Cc1ccc(O)c(O)c1 | inactive |  |
| OCCC(O)CO (stereo not given) | inactive |  |
| Clc1cccnc1 | inactive |  |
| C=CC(C)C#N (stereo not given) | inactive |  |
| CC(=O)C=O | inactive |  |
| CCCCCCCC(=O)OCC | inactive |  |
| Nc1cc(Cl)c([N+](=O)[O-])cc1O | inactive |  |
| CCC(=O)CC(C)CC (stereo not given) |  | -1.51% [at 0.29 µM] |
| COc1cc(C(C)C)c2c(c1)S(=O)(=O)N(COc1cc(=O)n3cccc(OCCN4CCCCC4)c3n1)C2=O |  | -5.15% [at 15.8 µM] |

| Structure (SMILES) | Potency | activity change, negative = cytotoxicity |
| --- | --- | --- |
| C[C@@]12C(=O)OC(=O)[C@]1(C)C1CCC2O1 | inactive |  |
| CCCCCCCOC(=O)c1ccccc1C(=O)OCCCCCCC | inactive |  |
| C/C=C/c1ccc(OC)c(OC)c1 | inactive |  |
| CCCCCCCCCCCCCCCCCO |  | -0.179% [at 15.8 µM] |
| CC(C)c1ccc(O)c(C(C)C)c1 | 38.9 µM (active) |  |
| CO[Si](CCC1CCC2OC2C1)(OC)OC (stereo not given) | inactive |  |
| CCN=C1C=CC(=C(c2ccc(N(CC)CC)cc2)c2ccc(N(CC)CC)cc2)c2ccccc21 | 15.4 µM (active) |  |
| CC1=CCC(=O)O1 | inactive |  |
| O=C[C@H](O)[C@H](O)[C@H](O)CO | inactive |  |
| CCCOc1sc(C(=O)N2CCC(c3cc(CN)ccc3F)CC2)c(C)c1Br | 17.9 µM (active) |  |
| Clc1ccccc1CN1CCc2sccc2C1 | inactive |  |
| CC1(C)COCN1 | inactive |  |
| O=C1OC(OC(=O)c2cccnc2Nc2cccc(C(F)(F)F)c2)c2ccccc21 (stereo not given) | inactive |  |
| CC(C)(C)C1=CC(=O)C=C(C(C)(C)C)C1=O | inactive |  |
| CCC1CCCCC1 | inactive |  |
| CCCCN(C)C | inactive |  |
| CC(C)(c1cc(Br)c(O)c(Br)c1)c1cc(Br)c(O)c(Br)c1 | 54.8 µM (active) and 48.9 µM (active) and 46.3 µM (active) |  |
| Cc1cccc(C)n1 | inactive |  |
| C=C(c1ccc(C(=O)O)cc1)c1cc2c(cc1C)C(C)(C)CCC2(C)C | 49 µM (active) and 23.9 µM (active) |  |
| C=C(C)C(=O)OCCC[Si](Cl)(Cl)Cl | inactive |  |
